Screens deposited in PubChem BioAssay by National Center for Advancing Translational Sciences (NCATS).
The list is not random: actives were taken first. Their share in the collection is about 12%.
HP1b binding inh: inhibitors of HP1-beta chromodomain binding to methylated histone tails | P83916 | Potency, µM (series often up to 114 µM), most hits filed as inhibitors | AID 540317 | 390,000 tested, 0.56% active | AlphaScreen HP1-beta / biotin-H3K9me3 peptide binding; further: nearly all actives have a fitted effect of over 70% in size
Target sequence (P83916 whole entry, looked up): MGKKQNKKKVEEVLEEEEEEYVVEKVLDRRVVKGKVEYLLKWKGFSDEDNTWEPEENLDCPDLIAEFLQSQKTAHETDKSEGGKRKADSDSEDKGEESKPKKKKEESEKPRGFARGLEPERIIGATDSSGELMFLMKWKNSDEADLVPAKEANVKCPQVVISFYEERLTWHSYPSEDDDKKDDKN
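Compound inhibition of the preformed complex between 50 nM HP1-beta and 50 nM biotinylated H3K9me3 peptide was read by AlphaScreen. Buffer was PBS pH 7.4 with 0.01% Tween-20. Incubations ran 30 min at room temperature, with 10 ug/mL donor/acceptor beads.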
G9a block: inhibitors of human histone lysine methyltransferase G9a. Potency, µM (series often up to 102 µM), actives largely listed as inhibitors. 350,000 tested, 8.8% active. Q96KQ7. G9a H3K9 monomethylation, AlphaScreen, 2 h; further: nearly all actives have a fitted effect of over 75% in size
Target sequence (Q96KQ7 913-1193 limits assumed): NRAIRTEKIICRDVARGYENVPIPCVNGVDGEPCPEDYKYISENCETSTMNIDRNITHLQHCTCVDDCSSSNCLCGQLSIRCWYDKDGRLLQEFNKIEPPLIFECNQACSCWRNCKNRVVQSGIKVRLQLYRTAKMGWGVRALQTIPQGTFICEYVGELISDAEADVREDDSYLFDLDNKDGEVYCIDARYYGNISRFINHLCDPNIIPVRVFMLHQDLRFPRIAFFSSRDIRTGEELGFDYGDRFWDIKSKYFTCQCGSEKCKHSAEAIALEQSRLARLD
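G9a (20 nM) preincubated 15 min RT with compounds, then 500 nM biotinylated H3K9 peptide and 20 uM SAM added; 2 h RT reaction. Monomethyl-H3K9 product detected by AlphaScreen with anti-H3K9me1 antibody, streptavidin donor and anti-rabbit IgG acceptor beads.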
BAZ2B block: inhibitors of human BAZ2B bromodomain | AlphaScreen BAZ2B-H3K14Ac peptide displacement | Q9UIF8 | AID 504333 | 360,000 tested, 4.4% active | Potency, µM (highest dose often 114 µM), hits mostly inhibitors; further: nearly all actives have a fitted effect of over 60% in size
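Complex of BAZ2B and biotin-H3K14Ac (50 nM apiece) forms over 30 min at RT, then faces library compounds up to 110 uM for another 30 min; AlphaScreen beads added, 20 min dark incubation, luminescence read.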
Sfp inh: blocks B. subtilis Sfp PPTase activity. Q9F4F7. Biochemical Sfp PPTase activity, qHTS. Potency, µM, usual class: inhibitors. 310,000 tested, 3.5% active. AID 1490;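 further: the enzyme is Sfp with the accession as filed and its product quenches rhodamine fluorescence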
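Fluorescence-quenching assay with 15 nM Sfp, 5 uM rhodamine-CoA and 12.5 uM BHQ-2-labelled ybbR peptide in pH 7.6 Hepes/MgCl2 buffer. Enzyme was pre-incubated with compound for 15 min at room temperature. Rate was taken from the 30-min fluorescence change (525/598 nm).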
JMJD2A Tudor inh: inhibitors of human JMJD2A Tudor domain; AlphaScreen JMJD2A-Tudor / H3K4me3 peptide binding; 390,000 tested, 4.4% active; Potency, µM (top dose mostly 114 µM), hits mostly inhibitors; O75164; further: nearly all actives have a fitted effect of over 50% in size
Each line names hits and unclear results; the compound was inactive in the other large screens; ! = repeats disagree. The call rests on the fitted dose curve; in most records, active means well fitted curve in the direction sought with a large enough effect; inconclusive means small, poorly fitted or top-dose-only effect, or another doubt; inactive means no such curve, though single readings can be large; an effect the other way counts as inactive or inconclusive.

O=C(c1ccccc1)N(Cc1ccco1)Cc1cccs1	none (no result: Sfp inh)
O=C(Nc1cccc(Cl)c1)N1CC2CCCN2c2ccccc21 (stereo not given)	HP1b binding inh inconclusive, G9a block 2.2µM, BAZ2B block 18µM, JMJD2A Tudor inh 14µM (no result: Sfp inh)
S=c1[nH]nc(Cc2ccccc2)n1-c1ccccc1	G9a block 8.9µM, JMJD2A Tudor inh 4µM
CCc1ccc(CNCCSc2nnnn2C)cc1	none
Cc1ccc(NC(=O)c2nc[nH]c2C(=O)N[C@H](C)c2ccccc2)cc1	JMJD2A Tudor inh inconclusive (no result: Sfp inh)
Cc1ccc(N2C(=O)C3C4C=CC(CNC(=S)N5CCN(c6cccc(C)c6)C(C)C5)(O4)C3C2=O)cc1 (stereo not given)	HP1b binding inh 25.1µM, G9a block 2µM, Sfp inh 20µM, JMJD2A Tudor inh 17.8µM
O=C(Nc1ccc(F)cc1)Nc1ccc(N2CCCC2)c(S(=O)(=O)Nc2ccccc2Cl)c1	G9a block inconclusive
N#C/C(=C\c1ccc(O)c(O)c1)C(=O)c1ccc(O)c(O)c1	HP1b binding inh inconclusive, G9a block 2.2µM, BAZ2B block 2.2µM, JMJD2A Tudor inh 0.71µM (no result: Sfp inh)
CCSc1ncc(Cl)c(C(=O)Nc2sc3c(c2C(=O)NCc2cccnc2)CCCC3)n1	JMJD2A Tudor inh 100µM
CCOC(=O)N1CCN(S(=O)(=O)c2ccc(C(=O)Nc3nnc(C4CC4)o3)cc2)CC1	BAZ2B block 22µM, JMJD2A Tudor inh 50µM
CNCCCCOc1ccccc1Cc1ccccc1	none (no result: HP1b binding inh, JMJD2A Tudor inh)
CCN(CC)C(=O)c1cccc2nc3ccccc3nc12	JMJD2A Tudor inh 79µM
CN(C)CCNC(=O)c1ccc2c(c1)N(Cc1c(F)cccc1Cl)C(=O)c1ccccc1S2	G9a block 16µM, JMJD2A Tudor inh inconclusive (no result: BAZ2B block, Sfp inh)
CCNC(=O)c1ccccc1SCC(=O)Nc1ccc(F)cc1	JMJD2A Tudor inh 12.6µM
N#C/C(=C\c1c[nH]c2ccccc12)C(=O)c1ccc(O)c(O)c1	G9a block 18µM (no result: HP1b binding inh, BAZ2B block, Sfp inh, JMJD2A Tudor inh)
CC(=O)c1ccc(NC(=S)NCC(c2ccco2)N2CCCC2)cc1 (stereo not given)	G9a block 50µM
Cc1[nH]c2ccccc2c1/C=N/NC(=O)CNC(=O)c1ccccc1	none (no result: G9a block)
Cc1cccc(NC(=O)c2sc3nc4c(c(-c5cccs5)c3c2N)CN(C)CC4)c1	G9a block 44.7µM, BAZ2B block inconclusive, Sfp inh inconclusive, JMJD2A Tudor inh inconclusive
CC(=O)c1ccc(OCc2cc(C(=O)NC3CCCCC3)no2)cc1	none
COc1ccc(S(=O)(=O)N2CCN(C(=S)Nc3ccc(S(N)(=O)=O)cc3)CC2)cc1	G9a block 79.4µM
OC(CN1CCCCCC1)CN(c1ccccc1)c1ccccc1 (stereo not given)	none
COc1ccccc1Nc1n[nH]c(=S)s1	HP1b binding inh 22µM, G9a block 1.3µM, BAZ2B block 20µM, Sfp inh 79µM, JMJD2A Tudor inh 4µM
CCCS(=O)(=O)c1nc(S(=O)(=O)c2ccc(C)cc2)c(NCc2ccco2)s1	G9a block 40µM
COc1cccc(C(=O)N2c3ncnn3C3(CCCCC3)[C@@H]3CCCC[C@@H]32)c1	none (no result: Sfp inh)
COc1cc(/C=N/Nc2ccc(C(F)(F)F)cn2)cc(OC)c1O	G9a block 39.8µM, Sfp inh inconclusive
CC(=O)Nc1sc2c(c1CN1CCN(c3ccccn3)CC1)CCCC2	G9a block 32µM, BAZ2B block inconclusive, JMJD2A Tudor inh inconclusive
Cc1ccc(C)c(N2N=C(C(=O)Nc3ccccc3N3CCCC3)CCC2=O)c1	HP1b binding inh 50µM, G9a block 50µM, BAZ2B block 35µM, JMJD2A Tudor inh 45µM
COC(=O)c1c(-c2ccc(Cl)cc2)noc1N1CCN(c2cc(C)ccc2C)CC1	none (no result: Sfp inh)
CN(CCOc1ccccc1)CCOc1ccccc1	none
COc1ccc(N2CSC3=C(C#N)C(c4cc(OC)c(OC)cc4OC)CC(=O)N3C2)c(OC)c1 (stereo not given)	HP1b binding inh 20µM, G9a block 3.55µM, BAZ2B block 44.7µM, Sfp inh 3.55µM, JMJD2A Tudor inh 20µM
COc1nc(NCCN2CCOCC2)nc(Nc2ccccc2)n1	none
O=C(N/N=C/c1cn(Cc2ccccc2)c2ccccc12)c1cc(O)cc(O)c1	G9a block 79µM, BAZ2B block 50µM, JMJD2A Tudor inh inconclusive
O=Cc1cccc(OCc2cccc3ccccc23)c1	none
CNC(=O)/C(C#N)=C/c1c(N(Cc2ccccc2)Cc2ccccc2)nc2c(C)cccn2c1=O	G9a block 79µM, BAZ2B block inconclusive, Sfp inh inconclusive, JMJD2A Tudor inh inconclusive
COc1ccccc1Nc1nc(-c2sc(NC(=O)c3ccc([N+](=O)[O-])cc3)nc2C)cs1	G9a block 45µM, BAZ2B block inconclusive (no result: HP1b binding inh, JMJD2A Tudor inh)
O=C(COc1ccc2ccccc2c1)NNC(=O)c1ccccc1	none
Cc1cc(C)cc(OCC(=O)N2N=C(C(F)(F)F)CC2(O)C(C)(C)C)c1 (stereo not given)	G9a block 1.6µM, Sfp inh inconclusive
Nc1c(NC(=O)CC[n+]2ccccc2)cccc1[N+](=O)[O-]	none
Cc1ccc(OCCC(=O)OCC(=O)Nc2ccc(N3CCOCC3)cc2)cc1	G9a block inconclusive (no result: Sfp inh)
CCN1CCN(C(=O)CCN2C(=O)c3ccccc3S2(=O)=O)CC1	none (no result: Sfp inh)
CCn1c2ccccc2c2cc(NC(=O)c3ccc(=O)oc3)ccc21	G9a block 45µM, BAZ2B block inconclusive
CCCC1=NN2C(=N)/C(=C\c3cc(C)n(-c4cc(C)cc(C)c4)c3C)C(=O)N=C2S1	Sfp inh 20µM, JMJD2A Tudor inh inconclusive
CCCCOC(=O)n1c(=O)oc2cc(S(=O)(=O)N3CCCCC3)ccc21	none
O=C(COC(=O)C1CCCCC1)Nc1ccccc1OC(F)F	JMJD2A Tudor inh 11µM (no result: BAZ2B block)
COc1ccccc1CN(C)C(=O)c1ccc2c(c1)NC(=O)CS2	none
Cc1cc(NC(=O)c2cc(C)on2)no1	none
CCOC(=O)N1CCN(CC(=O)Nc2ccc(OC)cc2)CC1	none
CCCCCc1nnc(NC(=O)Cc2ccc([N+](=O)[O-])cc2)s1	G9a block 44.7µM
CC(NCc1ccco1)C(=O)N1CCc2ccccc2C1 (stereo not given)	HP1b binding inh inconclusive, G9a block inconclusive, BAZ2B block 56µM, JMJD2A Tudor inh 11µM
CCn1c(C)nc2cc(C(=O)NNC(=S)Nc3ccc(OC)cc3)ccc21	G9a block 40µM
O=C(NCC1(c2ccccc2)CCCC1)C(=O)Nc1cccc(C(F)(F)F)c1	none (no result: Sfp inh)
O=C(Cn1cnc2onc(-c3ccc(F)cc3)c2c1=O)Nc1ccc(F)c(Cl)c1	none (no result: Sfp inh)
O=C(O)c1ccccc1NS(=O)(=O)c1cccc2cccnc12	G9a block inconclusive, JMJD2A Tudor inh 20µM
